Source: the supplement of paper PMC11001985

Each target was assayed with C#CCNC(=O)CCSSCCC(=O)NCCc1ccc(C=O)c(C=O)c1 (assay: lysine labeling ratio R10:1 (500 µM / 50 µM probe), SILAC-ABPP in living cells; higher = lower intrinsic lysine reactivity toward the probe, active = 2 or less). Settings: HeLa; probe concentrations 500 vs 50 µM.
Procedure, shortened: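 SILAC light and heavy living HeLa cells in PBS at room temperature were labelled with 50 µM or 500 µM of an alkyne-tagged, disulfide-linked lysine probe, with forward and reverse label swaps. Mixed lysates were clicked to biotin-azide, trypsin-digested, captured on neutravidin, DTT-released, alkylated and analysed by LC-MS/MS on a TIMS-TOF Pro. R is the filtered median high-probe/low-probe MS1 peptide ratio per lysine, then the median across forward and reverse replicates. Ratios are capped at 20.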

Chain of UniProt P61106 (P61106 whole entry, looked up): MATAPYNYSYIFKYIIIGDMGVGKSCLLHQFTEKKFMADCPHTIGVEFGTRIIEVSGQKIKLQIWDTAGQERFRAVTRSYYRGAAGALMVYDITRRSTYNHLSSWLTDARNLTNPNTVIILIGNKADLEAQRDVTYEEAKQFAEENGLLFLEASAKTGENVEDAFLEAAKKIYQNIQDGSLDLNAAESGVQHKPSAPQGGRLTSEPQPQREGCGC
Chain of UniProt P21333 (P21333 whole entry): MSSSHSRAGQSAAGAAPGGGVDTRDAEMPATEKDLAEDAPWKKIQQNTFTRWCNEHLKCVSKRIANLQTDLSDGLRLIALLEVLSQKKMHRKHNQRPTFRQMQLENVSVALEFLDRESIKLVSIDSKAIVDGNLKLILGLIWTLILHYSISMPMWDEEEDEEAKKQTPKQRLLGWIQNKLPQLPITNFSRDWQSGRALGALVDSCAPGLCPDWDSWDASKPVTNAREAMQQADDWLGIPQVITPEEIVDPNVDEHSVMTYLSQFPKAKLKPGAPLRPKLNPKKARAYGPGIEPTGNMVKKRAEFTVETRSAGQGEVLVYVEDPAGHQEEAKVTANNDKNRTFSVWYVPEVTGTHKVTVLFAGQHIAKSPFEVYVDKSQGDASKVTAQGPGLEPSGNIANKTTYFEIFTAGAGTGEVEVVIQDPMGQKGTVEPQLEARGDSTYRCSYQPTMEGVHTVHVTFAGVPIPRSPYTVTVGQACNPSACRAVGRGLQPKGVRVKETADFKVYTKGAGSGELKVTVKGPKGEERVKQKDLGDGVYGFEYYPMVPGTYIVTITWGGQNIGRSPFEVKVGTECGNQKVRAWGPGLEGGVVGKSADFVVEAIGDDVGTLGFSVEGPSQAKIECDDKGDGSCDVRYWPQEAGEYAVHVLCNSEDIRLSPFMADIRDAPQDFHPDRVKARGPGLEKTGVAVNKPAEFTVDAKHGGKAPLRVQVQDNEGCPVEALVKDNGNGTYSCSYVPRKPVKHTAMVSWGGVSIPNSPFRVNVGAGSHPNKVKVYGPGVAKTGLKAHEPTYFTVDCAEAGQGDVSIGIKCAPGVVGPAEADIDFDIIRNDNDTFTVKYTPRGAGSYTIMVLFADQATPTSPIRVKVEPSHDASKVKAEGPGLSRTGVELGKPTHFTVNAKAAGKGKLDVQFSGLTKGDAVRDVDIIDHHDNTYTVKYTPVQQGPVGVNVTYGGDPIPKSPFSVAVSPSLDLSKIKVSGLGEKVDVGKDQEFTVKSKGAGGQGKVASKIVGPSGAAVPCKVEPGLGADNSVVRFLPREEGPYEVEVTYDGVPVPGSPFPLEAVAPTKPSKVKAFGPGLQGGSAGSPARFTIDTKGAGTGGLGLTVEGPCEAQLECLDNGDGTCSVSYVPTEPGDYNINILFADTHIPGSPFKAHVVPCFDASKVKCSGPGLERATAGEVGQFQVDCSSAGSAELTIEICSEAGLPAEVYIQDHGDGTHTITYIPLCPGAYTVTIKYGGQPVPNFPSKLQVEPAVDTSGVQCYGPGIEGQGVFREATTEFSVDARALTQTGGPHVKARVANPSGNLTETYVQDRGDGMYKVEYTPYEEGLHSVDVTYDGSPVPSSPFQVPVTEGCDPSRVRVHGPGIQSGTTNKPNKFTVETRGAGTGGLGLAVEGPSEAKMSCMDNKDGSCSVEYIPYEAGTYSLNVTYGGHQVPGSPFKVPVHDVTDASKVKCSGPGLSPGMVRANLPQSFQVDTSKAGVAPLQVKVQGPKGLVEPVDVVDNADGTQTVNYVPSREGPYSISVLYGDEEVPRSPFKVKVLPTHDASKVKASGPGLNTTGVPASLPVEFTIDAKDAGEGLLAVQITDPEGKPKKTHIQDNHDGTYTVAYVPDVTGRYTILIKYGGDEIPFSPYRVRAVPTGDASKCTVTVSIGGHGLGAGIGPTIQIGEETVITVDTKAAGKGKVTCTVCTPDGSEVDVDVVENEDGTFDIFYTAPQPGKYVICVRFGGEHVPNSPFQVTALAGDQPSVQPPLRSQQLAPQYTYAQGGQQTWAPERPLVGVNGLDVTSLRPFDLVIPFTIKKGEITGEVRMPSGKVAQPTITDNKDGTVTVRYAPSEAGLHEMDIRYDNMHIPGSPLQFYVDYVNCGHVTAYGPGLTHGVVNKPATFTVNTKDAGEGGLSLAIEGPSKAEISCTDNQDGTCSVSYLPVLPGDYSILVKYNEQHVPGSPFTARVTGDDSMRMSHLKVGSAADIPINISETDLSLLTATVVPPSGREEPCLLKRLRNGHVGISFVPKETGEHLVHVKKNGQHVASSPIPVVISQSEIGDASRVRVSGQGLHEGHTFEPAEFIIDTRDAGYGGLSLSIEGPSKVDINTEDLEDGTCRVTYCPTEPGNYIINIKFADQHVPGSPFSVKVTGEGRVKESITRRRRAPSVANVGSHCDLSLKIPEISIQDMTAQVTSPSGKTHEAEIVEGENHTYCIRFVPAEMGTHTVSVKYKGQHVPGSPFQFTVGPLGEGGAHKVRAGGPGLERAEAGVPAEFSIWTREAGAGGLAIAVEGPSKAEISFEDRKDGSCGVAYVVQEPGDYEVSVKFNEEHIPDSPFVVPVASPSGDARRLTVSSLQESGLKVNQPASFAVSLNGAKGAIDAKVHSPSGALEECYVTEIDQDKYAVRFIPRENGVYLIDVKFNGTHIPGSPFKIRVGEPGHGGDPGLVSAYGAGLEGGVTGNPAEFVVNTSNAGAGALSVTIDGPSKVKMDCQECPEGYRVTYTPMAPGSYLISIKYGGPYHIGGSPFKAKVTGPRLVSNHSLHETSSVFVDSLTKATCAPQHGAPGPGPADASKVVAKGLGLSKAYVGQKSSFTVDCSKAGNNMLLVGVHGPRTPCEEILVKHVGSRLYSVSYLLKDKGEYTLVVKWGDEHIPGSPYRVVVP
Chain of UniProt P07737 (P07737 whole entry): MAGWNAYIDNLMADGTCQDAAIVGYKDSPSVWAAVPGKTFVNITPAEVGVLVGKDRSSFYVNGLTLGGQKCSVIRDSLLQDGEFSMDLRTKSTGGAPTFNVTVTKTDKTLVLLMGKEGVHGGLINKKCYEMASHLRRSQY
Chain of UniProt P25786 (P25786 whole entry): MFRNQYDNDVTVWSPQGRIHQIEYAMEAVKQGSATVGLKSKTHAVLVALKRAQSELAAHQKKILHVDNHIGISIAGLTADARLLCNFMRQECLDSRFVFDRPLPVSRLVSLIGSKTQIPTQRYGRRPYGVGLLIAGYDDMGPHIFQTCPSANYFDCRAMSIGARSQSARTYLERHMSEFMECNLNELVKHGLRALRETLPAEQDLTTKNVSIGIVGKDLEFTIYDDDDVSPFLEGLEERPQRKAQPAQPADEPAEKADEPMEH
Chain of UniProt Q9H8H3 (Q9H8H3 whole entry): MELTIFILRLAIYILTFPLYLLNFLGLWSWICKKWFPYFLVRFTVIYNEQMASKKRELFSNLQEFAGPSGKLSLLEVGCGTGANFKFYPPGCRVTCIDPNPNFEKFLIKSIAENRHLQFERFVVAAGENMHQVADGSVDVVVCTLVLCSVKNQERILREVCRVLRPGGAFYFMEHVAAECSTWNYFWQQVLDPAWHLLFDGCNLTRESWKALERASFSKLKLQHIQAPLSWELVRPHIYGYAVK
Chain of UniProt Q9UHN6 (Q9UHN6 whole entry): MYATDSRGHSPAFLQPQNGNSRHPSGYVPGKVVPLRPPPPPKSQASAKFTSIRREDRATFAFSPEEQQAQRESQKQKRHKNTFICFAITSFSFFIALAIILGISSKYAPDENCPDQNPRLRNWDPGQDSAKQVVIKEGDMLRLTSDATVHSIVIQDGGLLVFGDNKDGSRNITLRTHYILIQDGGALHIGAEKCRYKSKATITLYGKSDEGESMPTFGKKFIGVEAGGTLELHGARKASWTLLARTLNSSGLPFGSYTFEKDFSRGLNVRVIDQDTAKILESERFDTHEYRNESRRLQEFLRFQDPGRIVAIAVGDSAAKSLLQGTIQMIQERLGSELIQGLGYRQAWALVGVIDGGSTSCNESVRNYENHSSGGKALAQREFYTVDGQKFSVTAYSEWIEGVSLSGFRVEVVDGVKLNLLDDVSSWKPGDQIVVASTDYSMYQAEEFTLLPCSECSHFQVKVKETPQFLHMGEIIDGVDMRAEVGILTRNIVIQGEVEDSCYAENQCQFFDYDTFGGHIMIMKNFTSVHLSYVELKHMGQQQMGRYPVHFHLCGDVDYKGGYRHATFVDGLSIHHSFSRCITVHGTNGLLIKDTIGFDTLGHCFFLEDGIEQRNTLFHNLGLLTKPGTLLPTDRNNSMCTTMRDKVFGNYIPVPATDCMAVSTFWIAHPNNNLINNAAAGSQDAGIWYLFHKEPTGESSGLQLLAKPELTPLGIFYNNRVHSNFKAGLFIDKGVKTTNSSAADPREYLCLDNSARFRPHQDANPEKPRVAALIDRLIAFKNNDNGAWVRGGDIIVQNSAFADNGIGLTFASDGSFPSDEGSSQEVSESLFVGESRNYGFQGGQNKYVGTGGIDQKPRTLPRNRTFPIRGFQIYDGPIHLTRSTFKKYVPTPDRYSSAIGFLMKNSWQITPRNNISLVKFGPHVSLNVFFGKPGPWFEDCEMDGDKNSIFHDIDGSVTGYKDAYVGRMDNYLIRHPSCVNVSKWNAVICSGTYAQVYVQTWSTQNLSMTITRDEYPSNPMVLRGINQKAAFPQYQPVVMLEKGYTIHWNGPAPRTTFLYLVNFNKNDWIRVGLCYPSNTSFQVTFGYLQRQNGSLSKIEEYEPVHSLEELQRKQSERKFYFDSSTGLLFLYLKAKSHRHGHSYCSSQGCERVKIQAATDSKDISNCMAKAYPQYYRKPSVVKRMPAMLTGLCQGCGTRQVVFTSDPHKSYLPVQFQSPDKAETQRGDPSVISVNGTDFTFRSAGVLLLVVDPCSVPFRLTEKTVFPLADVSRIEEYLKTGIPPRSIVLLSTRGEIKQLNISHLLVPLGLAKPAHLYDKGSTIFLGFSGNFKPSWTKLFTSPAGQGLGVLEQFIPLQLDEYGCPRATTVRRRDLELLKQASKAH

Lysine labeling ratio R10:1, active:
VAPA (lysine site: K188) (UniProt Q9P0L0) 1.99
RPL34 (lysine site: K85) (UniProt P49207) 1.67
THRAP3 (lysine site: K711) (UniProt Q9Y2W1) 1.73
UniProt P62269 (lysine site: K54) 1.41
TPI1 (lysine site: K194) (UniProt P60174) 1.22
ACTN4 (lysine site: K331) (UniProt O43707) 1.71
METTL7A (lysine site: K210) (UniProt Q9H8H3) 1.36

Lysine labeling ratio R10:1, inactive:
UniProt P61106 (lysine site: K193) 3.57
PFN1 (lysine site: K127) (UniProt P07737) 2.19
FLNA (lysine site: K1071) (UniProt P21333) 3.76
PSMA1 (lysine site: K115) (UniProt P25786) 4.28
ANXA2 (lysine site: K279) (UniProt P07355) 5.78
NOTCH2 (lysine site: K1353) (UniProt Q04721) 7.44
UniProt P62851 (lysine site: K114) 2.69
F11R (lysine site: K63) (UniProt Q9Y624) 2.75
UniProt Q9UHN6 (lysine site: K1177) 6.32
MYH9 (lysine site: K1492) (UniProt P35579) 2.92
